tested on: GRIA2; experiment: glutamate-evoked VSD slope (GluSlope), % of maximal glutamate response; higher = potentiation (PAM), active = hit call of the paper; settings: 10 µM; glutamate: EC50 (3-4 uM); clone: A2R-stg (HEK293 GluA2flip(R) + stargazin)
Description: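 lower means inhibition (NAM); Primary voltage-sensitive dye (FLIPR Blue) screen on TetON HEK293 cells expressing GluA2flip(R) with stargazin (A2R-stg). Compound at 10 uM was preincubated for 290 s, then about EC50 glutamate (3-4 uM) was added; fluorescence was read on an FDSS at 1 Hz. GluSlope is expressed as % of the mean maximal-glutamate (1 mM) slope after vehicle subtraction. Hits deviated more than 3 SD from the plate EC50-glutamate wells. One well per compound.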

Row | SMILES | glutamate-evoked VSD slope
1 | Cc1ccccc1OCC(=O)Nc1cc(C(=O)N2CCCC2)cn(C)c1=O | 58.2% (inactive)
2 | Cc1ccc(-n2nc3c(c2-n2cccc2)CN(C(=O)c2cnccn2)C3)cc1C | 61.4% (inactive)

Source: the supplement of paper PMC5373622, “Screening for AMPA receptor auxiliary subunit specific modulators” (PLoS ONE, 2017)
